PubChem BioAssay (NCI)
This is part of a sample that, as a whole, favours compounds with a hit. Of some 83,000 tested, about 20% had one in any assay.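 A percent growth of 40 corresponds to 60% growth inhibition; 0 means no net growth; -100 means all cells died. Active threshold: below 10.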 Activity calls are given as the source filed them.

Key:
Test in all cases: NCI-60 one-dose screen, 48 h (100 = growth as untreated, 0 = no growth, -100 = all killed)
Details in all cases: 10 µM
SN12C renal = tested on: SN12C renal
UO-31 renal = tested on: UO-31 renal
TK-10 renal = tested on: TK-10 renal
ACHN renal = tested on: ACHN renal
CAKI-1 renal = tested on: CAKI-1 renal
A498 renal = tested on: A498 renal
CCRF-CEM leukemia = tested on: CCRF-CEM leukemia
MOLT-4 leukemia = tested on: MOLT-4 leukemia
SR leukemia = tested on: SR leukemia
RPMI-8226 leukemia = tested on: RPMI-8226 leukemia
OVCAR-8 ovarian = tested on: OVCAR-8 ovarian
OVCAR-5 ovarian = tested on: OVCAR-5 ovarian
OVCAR-4 ovarian = tested on: OVCAR-4 ovarian
SK-OV-3 ovarian = tested on: SK-OV-3 ovarian
IGROV1 ovarian = tested on: IGROV1 ovarian
OVCAR-3 ovarian = tested on: OVCAR-3 ovarian
HS 578T breast = tested on: HS 578T breast
NCI/ADR-RES ovarian = tested on: NCI/ADR-RES ovarian
T-47D breast = tested on: T-47D breast

Measured: growth

COc1ccc(-c2nn(-c3cccc(NC(=O)c4ccc(Cl)c(Cl)c4)c3)cc2-c2ccncc2)cc1Cl
inactive: SN12C renal 86.7% | UO-31 renal 47.6% | TK-10 renal 85% | ACHN renal 78.8% | CAKI-1 renal 73.1% | A498 renal 54.7% | CCRF-CEM leukemia 61.7% | MOLT-4 leukemia 62.7% | SR leukemia 24.3% | RPMI-8226 leukemia 58% | OVCAR-8 ovarian 75.5% | OVCAR-5 ovarian 92.4% | OVCAR-4 ovarian 93.3% | SK-OV-3 ovarian 82.2% | IGROV1 ovarian 84.5% | OVCAR-3 ovarian 81.9% | HS 578T breast 72.5% | NCI/ADR-RES ovarian 61.4% | T-47D breast 62.8%

COc1cccc(NC(=O)c2sc3nc4c(cc3c2N)C(O)CCC4)c1 (centres undefined)
inactive: SN12C renal 30.3% | UO-31 renal 40.3% | TK-10 renal 79.8% | ACHN renal 42% | CAKI-1 renal 34.4% | CCRF-CEM leukemia 11.2% | OVCAR-8 ovarian 17.5% | OVCAR-5 ovarian 50.3% | OVCAR-4 ovarian 49.1% | SK-OV-3 ovarian 24% | IGROV1 ovarian 27.7% | HS 578T breast 29.7% | T-47D breast 62.1%
active: A498 renal -7.35% | MOLT-4 leukemia 6.41% | SR leukemia 0.382% | RPMI-8226 leukemia 7.49% | OVCAR-3 ovarian -34.6% | NCI/ADR-RES ovarian 8.86%

N#CCCN1C/C(=C/c2ccc(Cl)cc2)C(=O)/C(=C/c2ccc(Cl)cc2)C1
active: SN12C renal -74.8% | UO-31 renal -95.5% | TK-10 renal -40.9% | ACHN renal -70.7% | CAKI-1 renal -9.22% | A498 renal -68.4% | CCRF-CEM leukemia -3.01% | MOLT-4 leukemia -11.7% | SR leukemia -17.5% | RPMI-8226 leukemia -15.5% | OVCAR-8 ovarian -22% | OVCAR-5 ovarian 4.05% | OVCAR-4 ovarian 8.18% | SK-OV-3 ovarian -10.2% | IGROV1 ovarian -66.7% | OVCAR-3 ovarian -48.6% | HS 578T breast -9.16% | T-47D breast 8.7%
inactive: NCI/ADR-RES ovarian 11.1%

CN(C)Cc1cn(-c2ncc(-c3ccc(C(F)(F)F)cc3)c(NC3CCCCCC3)n2)nn1
inactive: SN12C renal 87.5% | UO-31 renal 42.9% | TK-10 renal 85.2% | ACHN renal 92.1% | CAKI-1 renal 84.7% | A498 renal 76.9% | CCRF-CEM leukemia 80.6% | MOLT-4 leukemia 74.8% | SR leukemia 39.6% | RPMI-8226 leukemia 60.4% | OVCAR-8 ovarian 83.1% | OVCAR-5 ovarian 110% | OVCAR-4 ovarian 79.9% | SK-OV-3 ovarian 86.5% | IGROV1 ovarian 71.3% | OVCAR-3 ovarian 86% | HS 578T breast 93.6% | NCI/ADR-RES ovarian 91.9% | T-47D breast 81.7%

O=C(Nc1cccc(-n2cc(-c3ccncc3)c(-c3ccc(O)c(Cl)c3)n2)c1)Nc1cccc(C(F)(F)F)c1
active: UO-31 renal -9.43% | TK-10 renal -0.882% | ACHN renal 8.15% | CAKI-1 renal -14.5% | CCRF-CEM leukemia -0.796% | MOLT-4 leukemia -25% | SR leukemia -16.7% | RPMI-8226 leukemia -29.4% | OVCAR-8 ovarian -49.9% | OVCAR-4 ovarian 2.73% | SK-OV-3 ovarian 4.94% | IGROV1 ovarian -1.92% | OVCAR-3 ovarian -6.21% | HS 578T breast -4.27% | T-47D breast -23.6%
inactive: SN12C renal 10.3% | A498 renal 76.6% | OVCAR-5 ovarian 38.1% | NCI/ADR-RES ovarian 11.4%

CC/C(=C(/c1ccc(OCCN(C)C)cc1)c1ccc(OC(=O)CCCCC(=O)c2c(C)[nH]c(/C=C3\N=C(c4ccc[nH]4)C=C3OC)c2C)cc1)c1ccccc1
active: CCRF-CEM leukemia 9.97%
inactive: SN12C renal 62.3% | UO-31 renal 45.4% | TK-10 renal 103% | ACHN renal 67.1% | CAKI-1 renal 47.6% | A498 renal 75.7% | MOLT-4 leukemia 26.7% | SR leukemia 45.3% | RPMI-8226 leukemia 25.4% | OVCAR-8 ovarian 72.5% | OVCAR-5 ovarian 91.3% | OVCAR-4 ovarian 55% | SK-OV-3 ovarian 81.4% | IGROV1 ovarian 85.4% | OVCAR-3 ovarian 80.1% | HS 578T breast 33.8% | NCI/ADR-RES ovarian 71.7% | T-47D breast 25.2%

Cc1ccc(N=Nc2c(N)nc(N)[nH]c2=O)cc1C
inactive: SN12C renal 105% | UO-31 renal 72.5% | TK-10 renal 110% | ACHN renal 106% | CAKI-1 renal 94.4% | A498 renal 103% | CCRF-CEM leukemia 95.2% | MOLT-4 leukemia 93.2% | SR leukemia 88.3% | RPMI-8226 leukemia 97.8% | OVCAR-8 ovarian 104% | OVCAR-5 ovarian 105% | OVCAR-4 ovarian 105% | SK-OV-3 ovarian 99.2% | IGROV1 ovarian 92.6% | OVCAR-3 ovarian 110% | HS 578T breast 108% | NCI/ADR-RES ovarian 103% | T-47D breast 96%

O=C(Nc1ccc(CN2CCc3nc4cc(O)c(O)cc4cc32)cc1)c1ccc(Cl)c(Cl)c1
inactive: SN12C renal 97.4% | UO-31 renal 88.9% | TK-10 renal 122% | ACHN renal 98.2% | CAKI-1 renal 96.4% | A498 renal 103% | CCRF-CEM leukemia 78% | MOLT-4 leukemia 106% | SR leukemia 94.5% | RPMI-8226 leukemia 103% | OVCAR-8 ovarian 106% | OVCAR-5 ovarian 106% | OVCAR-4 ovarian 117% | SK-OV-3 ovarian 106% | IGROV1 ovarian 102% | OVCAR-3 ovarian 104% | HS 578T breast 102% | NCI/ADR-RES ovarian 106% | T-47D breast 88.6%

COc1ccc(Oc2nc(NC3CCCC3)nc(Sc3ccc(OC)cc3)n2)cc1
inactive: SN12C renal 78.9% | UO-31 renal 57.5% | TK-10 renal 109% | ACHN renal 79.5% | CAKI-1 renal 49.3% | A498 renal 65.5% | CCRF-CEM leukemia 53.2% | MOLT-4 leukemia 40.2% | SR leukemia 45.7% | RPMI-8226 leukemia 63.7% | OVCAR-8 ovarian 65.4% | OVCAR-5 ovarian 91.1% | OVCAR-4 ovarian 74.3% | SK-OV-3 ovarian 82.8% | IGROV1 ovarian 64.9% | OVCAR-3 ovarian 77.1% | HS 578T breast 83.8% | NCI/ADR-RES ovarian 66.2% | T-47D breast 55.9%

Cc1ccc(C(=O)N2C/C(=C/c3ccccc3)C(=O)/C(=C/c3ccccc3)C2)cc1
active: SR leukemia -12.4% | RPMI-8226 leukemia -23.1% | HS 578T breast 9.99%
inactive: SN12C renal 79.5% | UO-31 renal 56.6% | TK-10 renal 96.7% | ACHN renal 72.6% | CAKI-1 renal 63.2% | A498 renal 71.7% | CCRF-CEM leukemia 23.3% | MOLT-4 leukemia 32.6% | OVCAR-8 ovarian 48.7% | OVCAR-5 ovarian 105% | OVCAR-4 ovarian 75.3% | SK-OV-3 ovarian 78.9% | IGROV1 ovarian 69.1% | OVCAR-3 ovarian 57.9% | NCI/ADR-RES ovarian 66.1% | T-47D breast 61.8%

Cc1cccc(C)c1NC(=O)c1sc2nc3c(cc2c1N)C(=O)CCC3
inactive: SN12C renal 90.1% | UO-31 renal 79.5% | TK-10 renal 88.7% | ACHN renal 89.6% | CAKI-1 renal 52% | CCRF-CEM leukemia 66.5% | MOLT-4 leukemia 96.2% | SR leukemia 69.1% | RPMI-8226 leukemia 96% | OVCAR-8 ovarian 97.9% | OVCAR-5 ovarian 97.6% | OVCAR-4 ovarian 101% | SK-OV-3 ovarian 22.5% | IGROV1 ovarian 89.4% | OVCAR-3 ovarian 100% | HS 578T breast 93.2% | NCI/ADR-RES ovarian 87.6% | T-47D breast 92.8%
active: A498 renal -8.11%

O=C1OCC2=C1C(c1ccc(Cl)c(Cl)c1)c1cc3c(cc1N2CCO)OCCO3 (centres undefined)
inactive: SN12C renal 41.7% | UO-31 renal 22% | TK-10 renal 57% | ACHN renal 46.2% | CAKI-1 renal 34.1% | MOLT-4 leukemia 19.9% | SR leukemia 27.9% | RPMI-8226 leukemia 18.7% | OVCAR-8 ovarian 27.7% | OVCAR-5 ovarian 34.3% | OVCAR-4 ovarian 55.7% | SK-OV-3 ovarian 29.5% | IGROV1 ovarian 34.6% | T-47D breast 62.2%
active: A498 renal -5.46% | CCRF-CEM leukemia 7.16% | OVCAR-3 ovarian -53.7% | HS 578T breast -13.3% | NCI/ADR-RES ovarian 3.69%

CCN(CC)CCC(=O)Nc1cccc2c1C(=O)c1c(c(O)c3ccccc3c1O)C2=O
inactive: SN12C renal 59.5% | TK-10 renal 95.6% | ACHN renal 21.6% | CAKI-1 renal 14% | A498 renal 71.4% | RPMI-8226 leukemia 33.2% | OVCAR-8 ovarian 45.3% | OVCAR-5 ovarian 80.9% | OVCAR-4 ovarian 60.2% | SK-OV-3 ovarian 63.6% | IGROV1 ovarian 36.9% | OVCAR-3 ovarian 64.8% | HS 578T breast 76.6% | NCI/ADR-RES ovarian 46.9% | T-47D breast 41.2%
active: UO-31 renal -68% | CCRF-CEM leukemia -3.1% | MOLT-4 leukemia 2.61% | SR leukemia 6.44%

COc1ccc2c(c1)O/C(=C\c1ncc([N+](=O)[O-])n1C)C2=O
inactive: T-47D breast 76.5%
active: SN12C renal -8.55% | UO-31 renal -39.2% | TK-10 renal -27.3% | ACHN renal 0.77% | CAKI-1 renal -26.7% | A498 renal -77.7% | CCRF-CEM leukemia 4.88% | MOLT-4 leukemia 2.86% | SR leukemia 7.55% | RPMI-8226 leukemia -1.22% | OVCAR-8 ovarian -20.8% | OVCAR-5 ovarian -14.7% | OVCAR-4 ovarian -11.6% | SK-OV-3 ovarian -15.9% | IGROV1 ovarian -25% | OVCAR-3 ovarian -24.8% | HS 578T breast -21.1% | NCI/ADR-RES ovarian 1.07%

O=C1/C(=C\c2ccc(F)cc2)CN(C(=O)c2ccccc2F)C/C1=C\c1ccc(F)cc1
active: SN12C renal -57.1% | UO-31 renal -72.6% | TK-10 renal 9.87% | ACHN renal -33.1% | CAKI-1 renal -35.4% | CCRF-CEM leukemia -16.4% | MOLT-4 leukemia -1.83% | SR leukemia -17.7% | RPMI-8226 leukemia -35.8% | OVCAR-8 ovarian 1.61% | OVCAR-4 ovarian -5.48% | IGROV1 ovarian -38.4% | OVCAR-3 ovarian -29.8%
inactive: A498 renal 47.5% | OVCAR-5 ovarian 21.6% | SK-OV-3 ovarian 11.1% | HS 578T breast 11.8% | NCI/ADR-RES ovarian 11.5% | T-47D breast 40.1%

CC/C(=C(/c1ccc(OCCN(C)C)cc1)c1ccc(OC(=O)CCC(=O)c2c(C)[nH]c(/C=C3\N=C(c4ccc[nH]4)C=C3OC)c2C)cc1)c1ccccc1
inactive: SN12C renal 35.9% | TK-10 renal 21.7% | ACHN renal 30.4% | CAKI-1 renal 18.8% | A498 renal 50.3% | OVCAR-8 ovarian 22.8% | OVCAR-5 ovarian 65.3% | OVCAR-4 ovarian 37.4% | SK-OV-3 ovarian 63.5% | IGROV1 ovarian 27.6% | OVCAR-3 ovarian 33% | NCI/ADR-RES ovarian 20.7% | T-47D breast 22.7%
active: UO-31 renal 5.9% | CCRF-CEM leukemia 6.12% | MOLT-4 leukemia 3.77% | SR leukemia -21% | RPMI-8226 leukemia -22.3% | HS 578T breast 8.4%
